This is part of a sample that, as a whole, favours compounds with a hit. Of some 83,000 tested, about 20% had one in any assay.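 A percent growth of 40 corresponds to 60% growth inhibition; 0 means no net growth; -100 means all cells died. Active threshold: below 10.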 Values without a mark were called inactive. Calls of active or inactive are those of the source.
Legend:
Experiment in all cases: NCI-60 one-dose screen, 48 h (100 = growth as untreated, 0 = no growth, -100 = all killed)
Conditions in all cases: 10 µM
[1] = test system: T-47D breast
[2] = test system: BT-549 breast
[3] = test system: MDA-MB-435 melanoma
[4] = test system: SW-620 colon
[5] = test system: HCT-116 colon
[6] = test system: KM12 colon
[7] = test system: MCF7 breast
[8] = test system: HCC-2998 colon

| SMILES | growth [1] | growth [2] | growth [3] | growth [4] | growth [5] | growth [6] | growth [7] | growth [8] |
| --- | --- | --- | --- | --- | --- | --- | --- | --- |
| CCOc1nc(-c2ccccc2)cc2c(O)c(C(=O)NCCCO)[nH]c(=O)c12 | 97.4% | 97.6% | 94.9% | 96.4% | 98.9% | 99.1% |  |  |
| Cc1ccc(-c2cc(C(=O)Nc3ccc(S(=O)(=O)N4CCCCC4)cc3)[nH]n2)c(O)c1 | 33.8% | 67.4% | 61.3% |  | 43.5% | 45.1% | 46.8% | 68.8% |
| CCOC(=O)C1=C(Nc2ccc(OC)cc2)C(N)=NC1=N | 47.5% | 56.2% | -43.1% (active) | 25.2% | 34.5% | 30.2% |  | 81% |
| CCc1cc2n(n1)-c1ncc(C(=O)OC)cc1Oc1ccccc1-2 | 75.8% | 111% | 103% |  | 90.5% | 102% | 97.4% | 114% |
| O=C1/C(=C/c2cccs2)CCC/C1=C\c1cccs1 | 17.8% | 110% | 81.3% |  | 80.2% | 65.6% | 21.4% | 89.1% |
| O=[N+]([O-])c1ccc2c(c1)Cc1cc(I)ccc1-2 | 105% | 94.2% | 98.1% |  | 96.2% | 105% | 85% | 103% |
| O=C(NC1CCCC1)c1ccc(N2CCC(NCc3cccc(C(F)(F)F)c3)CC2)cc1 | 83.2% | 89.3% | 105% | 97% | 86.5% | 84.5% |  | 41.2% |
| O=C(O)c1cc(C(F)(F)F)cc(C(F)(F)F)c1 | 104% | 105% | 104% |  | 99.8% | 105% | 101% | 103% |
| C=CCNCCCN1C(=O)c2ccc3c4c(ccc(c24)C1=O)C(=O)N(CCCNCC=C)C3=O | -48.6% (active) | -82% (active) | -79% (active) |  | -16% (active) | -69.3% (active) | -64.8% (active) | -85.9% (active) |
| O=C(Nc1cccc([N+](=O)[O-])c1)NN1CCCCCC1 | 81.7% | 107% | 102% | 95.9% | 94.3% | 98.7% |  | 94.8% |
| O=C1/C(=C/c2ccc(O)cc2O)N=C2SCCCN12 | 85% | 96.9% | 99.2% | 107% | 99.5% | 91.3% |  | 119% |
| Cc1cc(OI)c(C(C)C)cc1-c1cc(C(C)C)c(OI)cc1C | 81.6% | 111% | 112% |  | 101% | 101% | 92.6% | 105% |
| O=C1c2cc(Cl)ccc2-c2c(O)cc(Cl)cc21 | 63.9% | 100% | 106% |  | 22.2% | 61% | 77% | 105% |
| c1ccc(C2CCCCC2)c(OCCCCCN2CCNCC2)c1 | 28% | 72.4% | 47.2% | 11.3% | -7.58% (active) | 35.6% |  | -68.8% (active) |
| C=CCc1cc(Nc2c3ccc(Cl)cc3nc3ccc(OC)cc23)cc(CN(CC)CC)c1O | 0.233% (active) | 10.9% | 15.5% |  | 5.97% (active) | 11.7% | 3.42% (active) | 24.2% |
| NC(=O)c1ccc(Br)o1 | 92.9% | 103% | 112% |  | 108% | 102% | 95.5% | 91.1% |
| Cc1ccc([P+](Cc2ccc([N+](=O)[O-])cc2)(c2ccc(C)cc2)c2ccc(C)cc2)cc1 | 7.03% (active) | 17.2% | 6.06% (active) |  | 22% | 16% | 29.7% | 31.3% |
| Cn1cnc([N+](=O)[O-])c1/C=C1\Oc2ccc(Cl)cc2C1=O | 85.1% | 109% | 86.2% | 72% | 22.4% | 82.9% |  | 97.4% |
| CCOC(=O)Nc1ccc2c(c1)C(=O)N(CC)c1ccccc1O2 | 73.4% | 26.2% | -17.1% (active) | 32.7% | 9.54% (active) | 14.7% |  | 18.2% |

| SMILES | growth [1] | growth [2] | growth [3] | growth [4] | growth [5] | growth [6] | growth [7] | growth [8] |
| --- | --- | --- | --- | --- | --- | --- | --- | --- |
| CCCCCCN=C(N)CCCCCCCCCCC(N)=NCCCCCC | 12.2% | 39.4% | 38.9% |  | 16.5% | 34.8% | 14.9% | 35.7% |
| Cn1c([N+](=O)[O-])cnc1C=C1C(=O)c2ccccc2C1=O | 65.4% | 25% | 11.8% |  | 20.7% | 68.3% |  | 88.2% |
| Cc1ccc2oc(=O)cc(/C(=C3/C=CC=N3)c3ccc[nH]3)c2c1 | -1.91% (active) |  | -24.8% (active) | 20.9% | 1.45% (active) | -17.6% (active) | 7.32% (active) | -17% (active) |
| C/C(=N/NC(=O)c1sc(=S)n(C)c1N)c1cc2cc(Cl)ccc2o1 | 80.4% | 113% | 95.7% |  | 103% | 88.2% | 82.7% |  |
| CCOC(=O)c1sc(NC(=O)c2cc(OC)c(OC)c(OC)c2)nc1C | 118% |  | 102% | 98.1% | 111% | 99.3% | 87.5% | 57.4% |
| COc1ccc(-c2csc(-c3cc(Cl)cc(Cl)c3Cl)n2)cc1 | 50.6% | 102% | 80.7% |  | 108% | 86.9% | 56.2% |  |
| COc1ccc(C(=O)n2nc(CC(=O)NCc3ccccc3)nc2N)cc1 | 105% |  | 109% | 105% | 99.5% | 116% | 99.1% | 104% |
| COc1ccc(-n2nnc3c(sc4ccccc43)c2=O)cc1 | 35.5% |  | 69% | 83.9% | 5.85% (active) | 70.2% | 80.4% | 74.9% |
| Clc1ccc(-c2nc(-c3cccs3)cn3ccnc23)cc1 | 16.3% |  | 23.2% | 57.3% | 68% | 50.5% | 19.1% | 47.8% |
| COc1cccc(-c2nnc(COc3ccc(-c4nc5ccc(C)cc5[nH]4)cc3OC)o2)c1 | 50.7% | 92.7% | 41.6% |  | 29.4% | 39.7% | 18.5% | 88.6% |
| COc1ccccc1CNCCCN1C(=O)c2ccc3c4c(ccc(c24)C1=O)C(=O)N(CCCNCCNCCCN)C3=O | 17.9% | 69.4% | 10.4% |  | 1.05% (active) | 15.4% | -39.1% (active) | 14.7% |
| Nc1c(C(=O)NC2CCCCC2)sc2nc3c(cc12)C(=O)CCC3 | 94.2% | 95.4% | 54.7% |  | 102% | 91.8% | 83.2% | 121% |
| COc1ccc2oc(=O)cc(C(c3ccc[nH]3)c3ccc[nH]3)c2c1 | 22.5% |  | -24.3% (active) | 25.6% | -3.62% (active) | 4.33% (active) | 13.9% | -5.71% (active) |
| COc1ccc2nc(NC(=O)Nc3c(F)cccc3F)sc2c1 | 106% |  | 99% | 105% | 102% | 112% | 95.6% | 102% |
| COc1ccc(-c2cc(/C=C3\C(=O)Nc4cc(Cl)ccc43)[nH]n2)cc1 | 47.8% | 63.5% | -36.7% (active) |  | 26.2% | 19.2% | 11.7% | 56.7% |
| FC(F)(F)c1ccc(-c2cnc(Br)nc2NC2CCCCCC2)cc1 | 19.3% | 56.6% | 20.4% |  | 20.3% | 25% | 27.1% | 72.1% |
| COCCOC(=O)NC(=O)Nc1ccc(/C(=N/O)c2ccc(Cl)cc2)cc1 | 62.5% |  | 3.81% (active) | 29% | 4.17% (active) | 11.7% | 14.3% | -1.35% (active) |
| Nc1ncc(-c2ccc(C(F)(F)F)cc2)c(NC2CCCCCC2)n1 | 20.5% | 48.3% | 37.1% |  | 26.3% | 31.6% | 25% | 35.1% |

Source: PubChem BioAssay (NCI)
